# The panel holds about 83,000 compounds, 20% with a hit somewhere; the sample as a whole holds those more often.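 Testing used 96-well plates and a 48-hour single-concentration exposure. Example: -40 means 40% of the starting cells died.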 Activity calls are given as the source filed them. How the source made its calls: active means growth percent below 10; inactive means the rest.
# Test system: K-562 leukemia
# Experiment: NCI-60 one-dose screen, 48 h (100 = growth as untreated, 0 = no growth, -100 = all killed)
# Conditions: 10 µM unless noted
row,Compound,growth
1,COc1cc2nc(Cl)nc(Nc3cccc(C4=Nc5c(N)nc(N)nc5NC(c5ccccc5)C4)c3)c2cc1OC (stereo not drawn),6.71% (active)
2,C#C[C@]1(O)CC[C@H]2[C@@H]3CC=C4c5sc(-c6ccc7c(c6)OCO7)nc5CC[C@]4(C)[C@H]3CC[C@@]21C,32.6% (inactive)
3,CCO/C=N/C1=C(C#N)C(c2ccc(F)cc2)c2sc3c(C)cccc3c2O1 (stereo not drawn),10.4% (inactive)
4,COc1ccc(/C=C(\C#N)C(=O)N2c3ccccc3Sc3ccc(SC)cc32)cc1F,80.8% (inactive)
5,NC(N)=Nc1ccc(Oc2cccc(Nc3ccc(Cl)c(C(F)(F)F)c3)c2)cc1,5.61% (active)
6,COc1ccccc1-n1cc(C#N)c(N)c1C(=O)c1ccc(Br)cc1,20.1% (inactive)
7,Cc1cccc(/C=C/C(=O)Nc2ncc(Cc3cccc(C)c3)s2)c1,11.9% (inactive)
8,C=C(C=O)[C@@H]1CC[C@]2(C)[C@H](CC=C3[C@H]4[C@@H](C)[C@H](C)CC[C@]4(C(=O)OC)CC[C@]32C)[C@@]1(C)CCC#N,8.57% (active)
9,NC(N)=Nc1ccc(Oc2cccc(Nc3ccc(Br)c(C(F)(F)F)c3)c2)cc1,-11.1% (active)
10,Nc1nc(N)c2c(n1)NC(c1ccc(C(F)(F)F)cc1)CC(c1ccc(Nc3nc(NCCO)nc(N4CCOCC4)n3)cc1)=N2 (stereo not drawn),17.9% (inactive)
11,COc1ccccc1-n1cc(C#N)c(N)c1C(=O)c1ccc(C)cc1,28.4% (inactive)
12,O=C(CCn1c[n+](CC(=O)c2ccc(F)cc2)c2ccccc21)Nc1cccc2cccnc12,58.5% (inactive)
13,C#CCn1cccc1CNc1ccc(OC)cc1,-46.9% (active)
14,NC(N)=Nc1ccc(Oc2cccc(Oc3ccc(Cl)c(C(F)(F)F)c3)c2)cn1,-54.7% (active)
15,CCn1c2ccccc2c2cc(-n3nncc3-c3ccccc3)ccc21,10.3% (inactive)
16,COc1ccc(COc2ccc(/C=C3\C(=O)Nc4ccccc43)cc2OC)cc1,101% (inactive)
17,O=C(CCn1cc[n+](CC(=O)c2ccc(-c3ccccc3)cc2)c1)Nc1cccc2cccnc12,45.9% (inactive)
18,C[C@@H]1C[C@H]2C(=O)O[C@@H](C)C(NC(=O)[C@H](Cc3cc(F)cc(F)c3)NC(=O)Nc3ccc(C4CC4)cc3F)C(=O)N3CCC[C@H]3C(=O)N3CCCC[C@H]3C(=O)N[C@@H](CO)C(=O)N2C1 (stereo partly drawn),18.6% (inactive)
19,CCOC(=O)c1c(Nc2ccccc2)nn2c(-c3ccccc3)ccnc12,63.8% (inactive)

row,Compound,growth
1,C#C[C@]1(O)CC[C@H]2[C@@H]3CC=C4c5sc(-c6cccc(O)c6)nc5CC[C@]4(C)[C@H]3CC[C@@]21C,-5.49% (active)
2,C#C[C@]1(O)CC[C@H]2[C@@H]3CC=C4c5sc(-c6ccc(C)cc6)nc5CC[C@]4(C)[C@H]3CC[C@@]21C,6.37% (active)
3,NS(=O)(=O)c1ccc(-n2cc(-c3cccc(NC(=O)c4ccc(N5CCOCC5)c(C(F)(F)F)c4)c3)nn2)cc1,19.3% (inactive)
4,CCO/C=N/C1=C(C#N)C(c2ccc(OC)cc2)c2sc3c(CC)cccc3c2O1 (stereo not drawn),14.5% (inactive)
5,O=C(CN1CCN(c2cc(=O)[nH]c3ccc(F)cc23)CC1)Nc1ccc(Cl)cc1,78.8% (inactive)
6,COc1cc2nc(Cl)nc(Nc3cccc(C4=Nc5c(N)nc(N)nc5NC(c5ccc6c(c5)OCO6)C4)c3)c2cc1OC (stereo not drawn),4.53% (active)
7,CC1(C)NCCC[C@]2(C)[C@H]3C/C(=N\O)C4[C@@H]5C[C@@](C)(CO)CC[C@]5(C)CC[C@@]4(C)[C@]3(C)CC[C@@H]12 (stereo partly drawn),80.7% (inactive)
8,C#Cc1nc(/C=C/C(=O)c2nccn2C)cs1,-16.8% (active)
9,COc1cc2nc(Cl)nc(Nc3cccc(C4=Nc5c(N)nc(N)nc5NC(c5ccc(Cl)cc5)C4)c3)c2cc1OC (stereo not drawn),-22% (active)
10,CC(C)(C)c1ccc(C(=O)Nc2sc3c(c2C(N)=O)CCC(O)C3)cc1 (stereo not drawn),6.74% (active)
11,COc1ccc(-c2nc3cccc(O)c3c(=O)n2Cc2ccccc2)cc1COc1ccc(NC(C)=O)cc1,18.9% [3 µM] (inactive)
12,N#Cc1cn(Cc2ccc(Cl)cc2Cl)c(C(=O)c2ccc(Br)cc2)c1N,94.9% (inactive)
13,O=C(CCn1c[n+](CC(=O)c2ccc(-c3ccccc3)cc2)c2ccccc21)Nc1cccc2cccnc12,22.9% (inactive)
14,Cc1ccc(-c2nnc(SCc3ccc(O)c4ncccc34)o2)cc1,11.3% (inactive)
15,Cc1ccc(S(=O)(=O)N(CC[C@@H]2C[C@H]2c2cc3ccccc3o2)S(=O)(=O)c2ccc(C)cc2)cc1,83.1% (inactive)
16,COc1ccc(Cn2cc3c(c2-c2cc(OC)c(OC)c(OC)c2)CCc2c(CN4CCCC4)noc2-3)cc1,14% (inactive)
17,Cc1nn(-c2ccccc2)c2ncnc(N/N=C/c3cccc(O)c3)c12,13.4% (inactive)
18,COc1ccc(C2CC(c3ccc(Nc4nc(NCCO)nc(N5CCOCC5)n4)cc3)=Nc3c(N)nc(N)nc3N2)cc1 (stereo not drawn),99.1% (inactive)
19,O=C(CN1CCN(c2cc(=O)n(-c3ccccc3)c3ccccc23)CC1)Nc1ccc(F)cc1,37.3% (inactive)

# — PubChem BioAssay (NCI)
